# Key:
# Type in all cases: functional
# Plasmodium falciparum [1] = assay: GSK_TCMDC: Inhibition of Plasmodium falciparum 3D7 in whole red blood cells, using parasite LDH activity as an index of growth. Test compounds present at 2uM
# Plasmodium falciparum [2] = assay: GSK_TCMDC: Inhibition of Plasmodium falciparum Dd2 in whole red blood cells, using parasite LDH activity as an index of growth. Test compounds present at 2uM
# HepG2 = assay: GSK_TCMDC: Percent inhibition of human HepG2 cell line. Test compounds present at 10uM.
Compound,Inhibition (Plasmodium falciparum [1]) [%],Inhibition (Plasmodium falciparum [2]) [%],Inhibition (HepG2) [%]
O=C(/C=C/c1ccc(Cl)c(Cl)c1)NCCCCCN1CCC(C(=O)Nc2ccc(F)c(Cl)c2)CC1,100,0,25
CCN(CC)CCN(Cc1ccc(-c2ccc(C(F)(F)F)s2)cc1)C(=O)Cn1c(CCc2cccc(F)c2F)nc(=O)c2ccccc21.O=C(O)C(O)C(O)C(=O)O,94,31,43
CCCN/C=N/c1cc(-c2csc(NC(=N)N)n2)cc([N+](=O)[O-])c1,91,1,12
CCOc1cc(C)ccc1C1CCN(CCCCNC(=O)c2ccc(NC(=O)c3cc(Cl)cc(Cl)c3)cc2)CC1,99,78,4
C[C@@H]1CC[C@H](NC(=O)[C@H](CC2CCCC2)NC(=O)N2CCNCC2)C(=O)CN1S(=O)(=O)c1ccccn1.O=C(O)C(F)(F)F,84,19,5
Nc1ncnc2nc(-c3ccc(F)cc3)cc(-c3ccc(NC(=O)c4ccccc4)cc3)c12,100,97,0
Cc1ccc(CNC(=O)[C@H](CCCN)Nc2nc(Nc3ccccc3)ncc2C)cc1.O=C(O)C(F)(F)F,97,0,0
CC(C)(CNCc1ccc(C(F)(F)F)cc1)c1nc(-c2ccc(Cl)c(O)c2)c(-c2ccncc2)[nH]1.Cl,100,98,42
COc1cc(C(=O)Nc2ccc(-c3nc4ccccc4[nH]3)cc2)cc(OC)c1OC,99,33,13
O=C(O)C(F)(F)F.Oc1ccc(CCNc2nc(NCc3ccc4cc(Cl)ccc4c3)nc(N3CCNCC3)n2)cc1,92,38,14
Cc1cc(C(=O)CN2C(=O)NC(C)(c3cccc4ccccc34)C2=O)c(C)n1Cc1ccco1 (stereo not given),90,23,0
O=C(CCNc1ccnc(NCCc2ccc(F)cc2)n1)Nc1ccccc1.O=C(O)C(F)(F)F,95,10,9
CN(C)CCNC(=O)c1ccc(-c2ccc3c(Nc4ccccc4)c(C(N)=O)cnc3c2)cc1,99,68,9
CCOc1ccc2c(=NN=Cc3cccc(F)c3)cc(C)[nH]c2c1,100,100,0
COc1ccc(CCN2CCC(Nc3nc4ccccc4n3CCc3ccc(OC)cc3)CC2)cc1.Cl,100,88,34
CCNc1cc(C)nc(Nc2ccc(NS(=O)(=O)c3cc(OC)ccc3OC)cc2)n1,100,36,56
Cc1cc(-c2ccc(CNCc3ccsc3)cc2)ccc1S(=O)(=O)NCCN1CCCC1.O=C(O)C(F)(F)F,99,49,57
CCOc1c(CCNCCCCNCCc2ccc3ccccc3c2OCC)ccc2ccccc12.CS(=O)(=O)O,94,87,100
Cn1cncc1C(=O)Nc1cccc(-c2cccc(-c3nc4cc(C(F)(F)F)ccc4[nH]3)c2)c1,100,99,38
O=C(Nc1ccc(C(F)(F)F)cc1)c1ccc(S(=O)(=O)NC2CCN(CC3CCCCC3)C2)cc1.O=C(O)C(F)(F)F (stereo not given),99,16,33

Compound,Inhibition (Plasmodium falciparum [1]) [%],Inhibition (Plasmodium falciparum [2]) [%],Inhibition (HepG2) [%]
NCCNS(=O)(=O)c1ccc(-c2ccnc3[nH]c(-c4ccncc4)cc23)cc1.O=C(O)C(F)(F)F,96,95,0
CC(C)CNC(=O)c1cncc(-c2ccc(CN3CCC(N4CCCC4)CC3)cc2)c1.O=C(O)C(F)(F)F,100,42,25
Cc1nc(NCCc2c[nH]cn2)cc(NCc2ccccc2)n1,100,5,5
CCCCN(CCCC)/C(=N/c1cccc(Cl)c1Cl)Nc1ccc(C#N)cc1O,89,69,4
O=C(NCCCN1CCOCC1)c1cccc(Nc2nccc(Nc3ccc(Oc4ccccc4)cc3)n2)c1,98,22,34
O=C(NCC1CCN(Cc2cccc(C(F)(F)F)c2)C1)c1cc(-c2cccc(F)c2)cs1.O=C(O)C(F)(F)F (stereo not given),87,5,19
CCOC(=O)c1ccc(NC(=O)N[C@@H](Cc2ccccc2)C(=O)NC2CCN(Cc3ccc(OCCCN(C)C)cc3)C2)cc1 (stereo not given in full),91,8,5
Cc1cc(NCC2CCN(CC3CCCCC3)C2)nc(Nc2ccc(Br)cc2)n1 (stereo not given),100,78,0
NC1CCCN(Cc2cccc(-c3ccc(-c4nc5ccccc5[nH]4)s3)c2)C1.O=C(O)C(F)(F)F (stereo not given),98,88,21
COc1ccc(CNC(=O)Nc2cc3cc(-c4ccc(CN(C)C)cc4)ccc3n3c(C)nnc23)cc1,93,80,99
Cc1cc(N2CCC(N(C)C)C2)nc(Nc2ccc(Cl)cc2)n1 (stereo not given),99,17,11
Nc1nc(N)c2c(ccc3c2ccn3Cc2cc3c(cc2Cl)OCO3)n1,95,94,58
Cc1ccc(C(=O)Nc2ccc(Nc3ccnc4cc(-c5ccncc5)ccc34)cc2O)cc1,97,100,14
O=C(Nc1cccc(-c2csc(-c3nc4ccccc4[nH]3)c2)c1)c1ccncc1,100,61,64
Cc1ccc2c(Cl)c(C(=O)N3CC(C)OC(C)C3)sc2c1 (stereo not given),100,98,4
O=C(O)C(F)(F)F.O=S(=O)(NC1CCN(c2ccnc3ccccc23)C1)c1ccc(OC(F)(F)F)cc1 (stereo not given),88,0,34
O=C(/C=C/c1ccc(Cl)c(Cl)c1)NCCCCCN1CCC(c2n[nH]c(-c3ccccc3)c2Br)CC1,95,23,100
COc1ccccc1CCNc1nc(C)cc(N[C@@H](CC(C)C)C(=O)NCc2cccs2)n1.O=C(O)C(F)(F)F,96,31,20
CN(C)S(=O)(=O)c1cc(-c2ccc3nccc(-c4cccc(S(N)(=O)=O)c4)c3c2)cnc1N,100,98,35
Clc1ccc(CNCC2CCN(CC3CCCCC3)CC2)cc1Cl,92,6,18

Compound,Inhibition (Plasmodium falciparum [1]) [%],Inhibition (Plasmodium falciparum [2]) [%],Inhibition (HepG2) [%]
Cc1cc(-c2ccc(Cl)cc2)c2c(N)c(C(=O)Nc3ccc(F)cc3)sc2n1,97,87,12
COc1cc(O)c2c(=O)c(OC)c(-c3cccc(Cl)c3OC3O[C@H](CO)[C@@H](O)[C@H](O)[C@H]3O)oc2c1OC (stereo not given in full),100,6,16
Cc1ccc(NC(=O)c2cn(-c3ccccc3)nc2-c2ccc(F)cc2)cc1[N+](=O)[O-],92,38,6
C#CCN(Cc1ccc2[nH]c(N)nc(=O)c2c1)c1ccc(C(=O)N[C@@H](CCC(=O)O)C(=O)O)cc1,95,96,45
COc1cc(NC(=O)/C=C/c2cc(F)cc(F)c2F)cc(OCCN2CCC(O)(c3ccccc3)CC2)c1.O=C(O)C(=O)O,100,82,54
Fc1ccc2[nH]c(-c3cccc(-c4ccc(CN5CCN(c6ccncc6)CC5)cc4)c3)nc2c1.O=C(O)C(F)(F)F,100,67,39
Cc1ccccc1C1CCN(C2CCC(NC(=O)/C=C/c3ccccc3C(F)(F)F)CC2)CC1 (stereo not given),83,6,63
Cl.N=C(NCCc1ccc(Cl)c(Cl)c1)c1ccc2ccccc2c1,100,29,60
CC(C)(C)Nc1nc(Nc2cccc([N+](=O)[O-])c2)nc(-n2ccnc2)n1,98,41,10
CC(C)(C)CC(=O)Nc1ccc(Nc2cc(-c3ccncc3)cc3ncc(C(N)=O)cc23)cc1,97,85,5
NC1CCN(c2nc(NCCCc3ccc(O)cc3)nc(NCc3cccc4ccccc34)n2)CC1.O=C(O)C(F)(F)F,100,2,12
N#Cc1ccc(-c2ccc(OCC(O)CN3CCCN(Cc4cccc(O)c4Cl)CC3)cc2)cc1 (stereo not given),98,66,3
O=C(Nc1cccc(C(F)(F)F)c1)Nc1cc(F)c(F)cc1Cl,83,98,0
Nc1ccc2nc(C=Cc3ccc(Cl)cc3)[nH]c2c1,91,83,19
Cn1cnnc1Sc1ccc(CN2CCOc3ccc(C4=CCCCC4)cc3C2)o1,98,97,1
CCCCCCNC(=O)c1nn(CCN2CCC(N3CCCC3)CC2)cc1-c1ccc(Cl)c(Cl)c1,100,33,31
N#Cc1cc(C(=O)c2cc(Cl)ccc2O)cn(-c2cc(Cl)cc(Cl)c2)c1=O,93,32,34
CCc1ccc(NC(=O)c2cccc(CN3CCCN(CC4CCCCC4)CC3)c2)cc1.O=C(O)C(F)(F)F,85,41,62
CCOC(=O)NC1=NC(C)(C)N(OCCCOc2cc(Cl)c(Cl)cc2Cl)C(NC(=O)OCC)=N1,91,97,63
COc1ccc2nccc([C@@H](O)CN3CCC(NC(=O)C(c4ccsc4)N4CCN(c5ccccc5OC)CC4)CC3)c2c1 (stereo not given in full),95,50,11
